# According to PubChem BioAssay AID1159580 (chemical genetic matrix, 2015):
# Values joined by “and” are separate entries in the source; they are usually repeats but may differ in a detail not shown here. Equal values may be shown once. The whole screen tested about 5,500 compounds, of which about 2,000 (36%) were called active. Inconclusive results (about 18%) are left out. The list shows a part of the results. Values without a mark were called inactive. Rule as the data show it: active = normalized growth mostly below about 0.91 (no sharp cut-off); inconclusive = no clear call, values can overlap the other calls; inactive = mostly above about 0.92.
# Experiment: chemical genetic growth profiling, strain panel (AID 1159580);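 also: tested at 20 µM; growth read once vehicle control cultures reached saturation at 30 °C; 1 = growth at the plate median or of vehicle wells; lower values mean less growth of the strain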
# Settings: S. cerevisiae deletion strains, growth OD
smiles,measurement,setting,value
COc1cc(NC(C)CCCN)c2ncccc2c1 (configuration not stated),normalized growth,"locus YAL013W, strain DEP1, stronger effect = lower value",1
same,normalized growth,"locus YAL021C, strain ccr4, stronger effect = lower value",0.972
same,normalized growth,"locus YAL026C, strain drs2, stronger effect = lower value",1.02
same,normalized growth,"locus YAL030W, strain snc1, stronger effect = lower value",0.999
same,normalized growth,"locus YBL061C, strain skt5, stronger effect = lower value",1
same,normalized growth,"locus YBR009C, strain hhf1, stronger effect = lower value",1.07
same,normalized growth,"locus YBR021W, strain FUR4, stronger effect = lower value",0.988
same,normalized growth,"locus YBR023C, strain chs3, stronger effect = lower value",1.02
same,normalized growth,"locus YBR171W, strain sec66, stronger effect = lower value",1.01
same,normalized growth,"locus YBR229C, strain ROT2, stronger effect = lower value",1
same,normalized growth,"locus YBR231C, strain swc5, stronger effect = lower value",0.984
same,normalized growth,"locus YBR279W, strain paf1, stronger effect = lower value",1.01
same,normalized growth,"locus YCL011C, strain gbp2, stronger effect = lower value",1.01
same,normalized growth,"locus YCL016C, strain dcc1, stronger effect = lower value",1.02
same,normalized growth,"locus YCL029C, strain bik1, stronger effect = lower value",1.02
same,normalized growth,"locus YCL061C, strain MRC1, stronger effect = lower value",1
same,normalized growth,"locus YCL069W, strain vba3, stronger effect = lower value",1.01
same,normalized growth,"locus YCR088W, strain abp1, stronger effect = lower value",1
same,normalized growth,"locus YDL005C, strain med2, stronger effect = lower value",1
same,normalized growth,"locus YDL035C, strain GPR1, stronger effect = lower value",1
same,normalized growth,"locus YDL040C, strain nat1, stronger effect = lower value",1
same,normalized growth,"locus YDL074C, strain BRE1, stronger effect = lower value",1.01
same,normalized growth,"locus YDL101C, strain DUN1, stronger effect = lower value",1.02
same,normalized growth,"locus YDL134C, strain PPH21, stronger effect = lower value",1.01
same,normalized growth,"locus YDL185W, strain tfp1, stronger effect = lower value",1.01
same,normalized growth,"locus YDL192W, strain arf1, stronger effect = lower value",1.01
same,normalized growth,"locus YDR001C, strain nth1, stronger effect = lower value",1.01
same,normalized growth,"locus YDR069C, strain doa4, stronger effect = lower value",0.977
same,normalized growth,"locus YDR101C, strain arx1, stronger effect = lower value",1
same,normalized growth,"locus YDR137W, strain rgp1, stronger effect = lower value",1.03
same,normalized growth,"locus YDR150W, strain NUM1, stronger effect = lower value",1.01
same,normalized growth,"locus YDR159W, strain sac3, stronger effect = lower value",0.993
same,normalized growth,"locus YDR162C, strain NBP2, stronger effect = lower value",1.01
same,normalized growth,"locus YDR195W, strain ref2",0.99
same,normalized growth,"locus YDR297W, strain sur2, stronger effect = lower value",1
same,normalized growth,"locus YDR318W, strain mcm21, stronger effect = lower value",1
same,normalized growth,"locus YDR334W, strain swr1, stronger effect = lower value",1.01
same,normalized growth,"locus YDR335W, strain msn5, stronger effect = lower value",1
same,normalized growth,"locus YDR388W, stronger effect = lower value",1.02
same,normalized growth,"locus YDR392W, strain spt3, stronger effect = lower value",0.875
same,normalized growth,"locus YDR502C, strain sam2, stronger effect = lower value",1
same,normalized growth,"locus YEL003W, strain gim4, stronger effect = lower value",1.01
same,normalized growth,"locus YEL037C, strain rad23, stronger effect = lower value",1.02
same,normalized growth,"locus YEL061C, strain CIN8 (second series), stronger effect = lower value",1
same,normalized growth,"locus YEL061C, strain CIN8, stronger effect = lower value",1
same,normalized growth,"locus YER015W, strain faa2, stronger effect = lower value",0.989
same,normalized growth,"locus YER016W, strain bim1, stronger effect = lower value",0.995
same,normalized growth,"locus YER110C, stronger effect = lower value",1.01
same,normalized growth,"locus YER111C, strain swi4, stronger effect = lower value",1.01
same,normalized growth,"locus YER155C, strain BEM2 (second series), stronger effect = lower value",0.859 (active)
same,normalized growth,"locus YER155C, strain BEM2, stronger effect = lower value",0.999
same,normalized growth,"locus YER167W, strain BCK2, stronger effect = lower value",1.01
same,normalized growth,"locus YFR010W, strain ubp6, stronger effect = lower value",1.01
same,normalized growth,"locus YGL078C, strain dbp3, stronger effect = lower value",1.01
same,normalized growth,"locus YGL086W, strain mad1, stronger effect = lower value",0.981
same,normalized growth,"locus YGL167C, strain pmr1, stronger effect = lower value",1.01
same,normalized growth,"locus YGL173C, strain kem1, stronger effect = lower value",1.02
same,normalized growth,"locus YGL227W, strain vid30, stronger effect = lower value",0.999
same,normalized growth,"locus YGL240W, strain doc1, stronger effect = lower value",0.985
same,normalized growth,"locus YGL248W, strain PDE1, stronger effect = lower value",1.01
same,normalized growth,"locus YGL253W, strain hxk2, stronger effect = lower value",1.03
same,normalized growth,"locus YGR078C, strain PAC10, stronger effect = lower value",1.02
same,normalized growth,"locus YGR135W, strain pre9, stronger effect = lower value",0.991
same,normalized growth,"locus YGR229C, strain SMI1, stronger effect = lower value",1.01
same,normalized growth,"locus YGR252W, strain gcn5, stronger effect = lower value",0.961
same,normalized growth,"locus YHR013C, strain ard1, stronger effect = lower value",1
same,normalized growth,"locus YHR027C, strain rpn1, stronger effect = lower value",1.03
same,normalized growth,"locus YHR030C, strain SLT2, stronger effect = lower value",1.01 and 1.05
same,normalized growth,"locus YHR079C, strain IRE1 (second series), stronger effect = lower value",1.01
same,normalized growth,"locus YHR079C, strain IRE1, stronger effect = lower value",1.05
same,normalized growth,"locus YHR094C, strain hxt1, stronger effect = lower value",1.01
same,normalized growth,"locus YHR129C, strain ARP1, stronger effect = lower value",1
same,normalized growth,"locus YHR142W, strain chs7, stronger effect = lower value",1.05
same,normalized growth,"locus YHR200W, strain rpn10, stronger effect = lower value",1
same,normalized growth,"locus YIL066C, strain RNR3, stronger effect = lower value",1.01
same,normalized growth,"locus YIL073C, strain SPO22, stronger effect = lower value",1.1
same,normalized growth,"locus YIL125W, strain kgd1, stronger effect = lower value",1.01
same,normalized growth,"locus YIR030C, strain dcg1, stronger effect = lower value",1.01
same,normalized growth,"locus YJL092W, strain hpr5, stronger effect = lower value",0.995
same,normalized growth,"locus YJL095W, strain BCK1 (second series), stronger effect = lower value",1.02
same,normalized growth,"locus YJL095W, strain BCK1, stronger effect = lower value",1 and 1.03
same,normalized growth,"locus YJL115W, strain asf1, stronger effect = lower value",1.01
same,normalized growth,"locus YJL129C, strain trk1, stronger effect = lower value",1.04
same,normalized growth,"locus YJL134W, strain LCB3, stronger effect = lower value",1
same,normalized growth,"locus YJL154C, strain vps35, stronger effect = lower value",1
same,normalized growth,"locus YJL164C, strain tpk1, stronger effect = lower value",1.04
same,normalized growth,"locus YJL166W, strain qcr8, stronger effect = lower value",0.964
same,normalized growth,"locus YJL168C, strain set2, stronger effect = lower value",1.01
same,normalized growth,"locus YJL187C, strain SWE1 (second series), stronger effect = lower value",1.02
same,normalized growth,"locus YJL187C, strain SWE1, stronger effect = lower value",0.998
same,normalized growth,"locus YJR043C, strain POL32, stronger effect = lower value",0.995
same,normalized growth,"locus YJR066W, strain TOR1, stronger effect = lower value",0.977
